Compounds with a hit are over-represented: about 9.3% of the library has one in this group of screens.
M1 ag: activates the M1 muscarinic receptor; CHO-M1 cells, Fluo-4 calcium fluorescence, agonist mode; active compounds read high; 64,000 tested, 3% active; B-score at 10 µM; AID 626;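 active = fluorescence rise, raw or as B-score row- and column-corrected plate score, outside the 99.7% band of its plate's samples, either direction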
Autofluor 339: intrinsic fluorescence of library compounds, ex339/em460 – biochemical, MLSMR library, data from DPM-DC assay, artefact control, profiling panel; compound autofluorescence, ex339/em460 nm, NADH buffer; active compounds read high; 1 = no-compound wells, NADH background; fluorescence fold increase at 10 µM; 65,000 tested, 5.5% active;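 active = at 10 µM, mean starting fluorescence two-fold or more over control wells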;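 note: signal is the first read of a kinetic run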
NADH coupling: inhibition of NAD/NADH coupling enzymes, library profiling; coupled PK/LDH NADH assays, four targets; 65,000 tested, 0.02% active; IC50, µM (titrated, usually from 10 µM);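 active = single-dose screening hits from any of four coupled enzyme assays that gave an IC50 when retested across doses; inconclusive = no clear call, values can overlap the other calls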;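 note: the DPM-DC format reads NADH fluorescence rather than 340 nm absorbance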
M1 antagonist: blocks the rat M1 muscarinic receptor response to acetylcholine; P08482; CHO-M1 cells, Fluo-4 calcium, ACh EC80 antagonist mode; active compounds read low; B-score at 10 µM; 64,000 tested, 3.4% active; AID 628;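 active = calcium fluorescence response, raw or row-and-column corrected B-score, differing from the plate sample mean either way at a set confidence level, mostly lower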
Target sequence (P08482 whole entry, looked up): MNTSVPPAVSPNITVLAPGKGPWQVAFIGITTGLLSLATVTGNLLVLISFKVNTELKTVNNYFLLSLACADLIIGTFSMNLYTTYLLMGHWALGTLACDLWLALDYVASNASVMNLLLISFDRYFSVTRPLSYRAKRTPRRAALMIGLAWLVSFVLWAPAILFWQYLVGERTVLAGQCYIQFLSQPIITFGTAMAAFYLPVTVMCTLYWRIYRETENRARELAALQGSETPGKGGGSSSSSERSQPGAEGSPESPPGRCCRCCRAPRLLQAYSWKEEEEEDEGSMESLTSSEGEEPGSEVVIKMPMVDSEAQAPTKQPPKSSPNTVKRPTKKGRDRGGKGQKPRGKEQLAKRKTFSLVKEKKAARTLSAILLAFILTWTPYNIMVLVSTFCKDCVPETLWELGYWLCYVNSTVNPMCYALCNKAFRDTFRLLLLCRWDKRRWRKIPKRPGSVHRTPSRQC
Abs 340nm: compounds absorbing at 340 nm; 65,000 tested, under 10 active; compound absorbance at 340 nm, fold over control; AID 708; fold change at 10 µM;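 active = at 10 µM dose, initial 340 nm absorbance at least 2 fold that of control wells; inactive = change under 2 fold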;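 note: initial absorbance extrapolated from kinetic A340 decline of NADH oxidation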
Htt clearance: mutant huntingtin protein clearance. AID 853. inhibition, % at 1.5 µM. 47,000 tested, 0.42% active. HeLa Exon1htt(103Q)mCFP, aggregate imaging; zero = plate's median compound well;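 active = inhibition of aggregate fluorescence above about 70%, also judged a hit by eye on the cell image, limit read from the data, passing the limit was not always enough; inconclusive = no rule stated for this call; inactive = not judged a hit on image review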;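 note: cells exposed to compound for three days before fixation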
M1 agonist conf: confirmation of rat M1 muscarinic receptor agonists; shares compounds with M1 ag; CHO-M1 cells, Fluo-4 calcium fluorescence, agonist mode; actives lie on both sides; fluorescence change (max-min) at 10 µM; 1,700 tested, 19% active;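 active = fluorescence change differs from the solvent-only DMSO control mean at a set confidence level in both duplicate runs; inconclusive = differs from solvent-only control mean in just one of two runs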;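 note: an EC20 dose of acetylcholine follows compound addition during the same imaging run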
M4 ag counter: counter-screen for M1 agonists: activity at rat M4 receptor; shares compounds with M1 ag; 1,700 tested, 9% active; AID 1741; CHO M4/Gqi5 cells, Fluo-4 calcium fluorescence, agonist mode; actives lie on both sides; fluorescence change (max-min) at 10 µM;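 active = fluorescence change differing from the plate's solvent-only control wells at 99.7% confidence in both duplicates, whether higher or lower; inconclusive = differs from solvent controls in only one of two duplicates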
Each line names hits and unclear results; the compound was inactive in the other large screens (follow-up assays come after a bar, where shown).

CCCSc1nc2c(cnn2-c2ccc(Cl)cc2)c(=O)[nH]1	none
Cc1nnc(C)n1/N=C/c1cc(Br)cc(Br)c1O	M1 ag 27.1 (no result: Htt clearance) | M1 agonist conf 143 | M4 ag counter inconclusive
Nc1nncn1C(=O)CCc1ccccc1	none (no result: M1 ag, M1 antagonist)
COc1ccc(C2C3=C(CC(C)(C)CC3=O)Nc3c2c(=O)[nH]c(=O)n3Cc2ccccc2)cc1OC (configuration not stated)	M1 ag 9.85 | M1 agonist conf inactive | M4 ag counter inactive
Cc1csc(NC(=O)c2sc3nc(-c4cccs4)ccc3c2N)n1	M1 ag 54, Autofluor 339 2.4 | M1 agonist conf inconclusive | M4 ag counter inconclusive
Cc1ccnc(SCCn2c(N3CCN(c4ccccc4)CC3)nc3c2c(=O)[nH]c(=O)n3C)n1	M1 ag 6.4 (no result: Htt clearance) | M1 agonist conf inactive | M4 ag counter inconclusive
O=C(CN1C(=O)COc2ccccc21)N(Cc1ccccc1)Cc1ccccn1	none (no result: Htt clearance)
CCN(CC(=O)Nc1ccc2c(c1)OCCO2)c1nc(-c2cccnc2)nc2ccccc12	M1 ag 7.3 | M1 agonist conf -28 | M4 ag counter inconclusive
COc1ccc(-c2ccc(-c3noc(C4CCCCC4)n3)c(OC)n2)cc1	M1 ag 3.9, Autofluor 339 3.7 (no result: Htt clearance) | M1 agonist conf inactive | M4 ag counter inconclusive
CCOC(=O)C1CCCN(CC(=O)NC2=Nc3ccccc3N=C(C)C2c2ccccc2)C1 (configuration not stated)	M1 ag 7.4 | M1 agonist conf -31 | M4 ag counter inactive
COc1ccccc1N1CCN(c2ncnc3c2oc2ccccc23)CC1	M1 ag 3.9 | M1 agonist conf -29 | M4 ag counter inactive
CC1CCCN(C/C(O)=C(\C#N)c2nc3ccccc3[nH]2)C1 (configuration not stated)	M1 ag 5.38, M1 antagonist -4.17 (no result: Htt clearance) | M1 agonist conf inconclusive | M4 ag counter inactive
N#C/C(=C(/O)CN1CCOCC1)c1nc(-c2ccccc2)cs1	none (no result: Htt clearance)
O=C(Nc1ccc(N2CCOCC2)c(Cl)c1)C1CCCCC1	none
Cc1nc2[nH]c(=O)c3c(n2n1)NC1=C(C(=O)CC(C)(C)C1)C3c1ccc(F)cc1 (configuration not stated)	M1 ag 3.84, Autofluor 339 3.78 (no result: Htt clearance) | M1 agonist conf inactive | M4 ag counter inactive
COc1ccc(CCCC(=O)O)c(C)c1	none (no result: M1 ag, M1 antagonist)
CC1(C)CC(=O)C2=C(C1)OC(N)=C(C#N)C21CCN(Cc2ccccc2)CC1	M1 ag 6.9 (no result: Htt clearance) | M1 agonist conf inactive | M4 ag counter inactive
COc1[nH]c(/N=C/c2ccccc2)c(C#N)c1C#N	M1 ag 10 | M1 agonist conf inconclusive | M4 ag counter inactive
COc1ccc(C(C)=O)c(Oc2nc(CN3CCOCC3)nc3scc(-c4cccs4)c23)c1	M1 ag 45 | M1 agonist conf inactive | M4 ag counter inactive
Cc1cc(C)c(Cn2c(=O)n(CCCC(=O)NCc3ccco3)c(=O)c3ccccc32)c(C)c1	none
CCC(C)NC(=O)COc1ccc(S(=O)(=O)N2CCOCC2)cc1 (configuration not stated)	none (no result: Htt clearance)
Cc1ccc(S(=O)(=O)c2cc3c(=O)n4ccccc4nc3n(C)c2=N)cc1	M1 ag 5.1 (no result: Htt clearance) | M1 agonist conf inactive | M4 ag counter inconclusive
Cc1ccccc1CN(c1ccc(C(=O)N2CCCC2)cc1)S(C)(=O)=O	M1 ag 3.2 (no result: Htt clearance) | M1 agonist conf inactive | M4 ag counter inactive
CC(C)N(Cc1nc(-c2ccc(Cl)cc2)no1)C(=O)CN(C)S(=O)(=O)c1ccc(Cl)cc1	none
CCOC(=O)C1CCCN(Cc2cc(OC)c(O)c(OC)c2)C1 (configuration not stated)	M1 ag 3.2 (no result: Htt clearance) | M1 agonist conf 60 | M4 ag counter inactive
Cc1nc2c(c(=O)n1CC1CCCO1)c1nc3ccccc3nc1n2CC(C)C (configuration not stated)	none (no result: Htt clearance)
O=C(O)c1cc(-c2ccccc2)nc2ccccc12	none (no result: Htt clearance)
CSc1nc2nccc(-c3ccc(Oc4ccccc4)cc3)n2n1	none (no result: M1 ag, Autofluor 339, NADH coupling, M1 antagonist, Abs 340nm)
Cc1cnc(-c2nnc(N(C)C(=O)C3CCCO3)s2)cn1 (configuration not stated)	M1 ag -1.7, Autofluor 339 2.3 | M1 agonist conf inactive | M4 ag counter inactive
O=C(Nc1cccnc1)C1CC(c2ccc(Cl)c(Cl)c2)=NO1 (configuration not stated)	M1 ag -2.6 | M1 agonist conf inactive | M4 ag counter inactive
COc1ccc(-c2nnn(CCC(=O)O)n2)cc1	none (no result: M1 ag, Autofluor 339, NADH coupling, M1 antagonist, Abs 340nm)
O=c1[nH]nc(Sc2ncnc3sccc23)n1CCc1ccccc1	none
Cc1nc2ccccc2n2c(O)c(CC(=O)O)cc12	M1 ag 269 (no result: Htt clearance) | M1 agonist conf 1125 | M4 ag counter 1088
O=C(CC12CCC(CC1)C2)NCc1ccc2c(c1)OCO2	none (no result: M1 ag, Autofluor 339, NADH coupling, M1 antagonist, Abs 340nm)
Cc1ccc(C)c(N2CCN(Cc3nnnn3C3CCCCC3)CC2)c1	M1 ag 10 | M1 agonist conf inactive | M4 ag counter inactive
On1c2c(c3c4nonc4ccc31)CCCC2	none (no result: M1 ag, Autofluor 339, NADH coupling, M1 antagonist, Abs 340nm)
CN(C)CCOC(=O)CCc1ccccc1	none
CC(=O)c1ccc(NC(=S)N2C(C)CCCC2C)cc1 (configuration not stated)	none (no result: M1 ag, Autofluor 339, NADH coupling, M1 antagonist, Abs 340nm)
CCCC(=O)c1c(C)c2ccccc2n1C	none
Cc1ccc(-c2cn3nc(C)c(C)nc3n2)cc1	M1 ag 10.9, Autofluor 339 2.9 (no result: Htt clearance) | M1 agonist conf 103 | M4 ag counter inactive
O=C(NCc1cccnc1)c1cc(S(=O)(=O)N2CCCCC2)ccc1Cl	none
COc1ccc(Cl)cc1NC(=O)C1CSC(c2ccncc2)=N1 (configuration not stated)	none (no result: Htt clearance)
COc1ccccc1N1CCN(C(=O)CSc2ncccc2-c2nc3ccccc3[nH]2)CC1	M1 ag 13 (no result: Htt clearance) | M1 agonist conf inconclusive | M4 ag counter inactive
Cn1c(=O)c2sccc2n2c(CCCC(=O)NCc3ccc4c(c3)OCO4)nnc12	none (no result: Htt clearance)
COC(=O)C1=C(C)Nc2ncnn2C1c1ccc(C)o1 (configuration not stated)	M1 ag 8.3 | M1 agonist conf inactive | M4 ag counter inactive
O=C1N(CCCCN2C(=O)C3(OCCO3)c3ccccc32)c2ccccc2C12OCCO2	M1 ag 3.1 | M1 agonist conf inactive | M4 ag counter inactive

Assay outcomes: PubChem BioAssay, several laboratories
